# hERG WT inh: qHTS for Inhibitors of KCHN2 3.1: Wildtype qHTS; Voltage-gated inwardly rectifying potassium channel KCNH2 (Homo sapiens), Q12809; activity change, % at 1.84 µM; U2OS, BacMam KCNH2, thallium flux FluxOr; stronger effect = lower value; hit rate 0.37% among 340,000;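 active means maximum activity change below -70%; inconclusive means maximum activity change between -70% and -50%; inactive means maximum activity change above -50%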; further: on the % scale 0 is the no-effect control and ±100 the full control effect
#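 U2OS cells transduced with wild-type KCNH2 virus are loaded with FluxOr dye for 45 min, and thallium flux is measured in kinetic reads before and after stimulation buffer. Rate constants are normalized to DMSO controls.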
# Glioma ERSR ind: qHTS for Inducers of the Endoplasmic Reticulum Stress Response (ERSR) in Human Glioma: qHTS; hit rate 0.02% among 420,000; Potency, µM, for inactives: at the top dose activation, most hits filed as activators; AID 602332, 2012; U87-MG GRP78 promoter luciferase reporter, 16 h; active means well fitted activation curve with a large enough effect; inconclusive means small, poorly fitted or top-dose-only effect; inactive means no such curve, though single readings can be large or run the other way; further: potency means the concentration at half of the fitted maximal effect; series mostly up to about 76 µM; % of control where 0% means no effect; nearly all actives have a fitted effect of over 35% in size
#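 Stably transfected U87-MG glioma cells carrying a GRP78-based luciferase sensor; 16 h compound incubation. Luminescence end-point read 10 min after Bright-Glo addition at room temperature.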
# gsp antagonist: qHTS for Antagonists of gsp, the Etiologic Mutation Responsible for Fibrous Dysplasia/McCune-Albright Syndrome: qHTS; AID 624288, 2012; hit rate 0.4% among 340,000; gsp-mutant cells, cAMP HTRF, 30 min; Potency, µM (series often up to 76.9 µM), for the others: top-dose activity change, negative = inhibition, hits mostly inhibitors; calls by dose curve; cell line not stated here;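 further: intracellular cAMP measured with PDE inhibitor Ro 20-1724 present during compound exposure; potency means the concentration at half of the fitted maximal effect; on the % scale 0 is the no-effect control and ±100 the full control effect; nearly all actives have a fitted effect of over 65% in size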
#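 Measurement of cellular cAMP by homogeneous time-resolved fluorescence following a 30 min compound exposure at 37C. The PDE inhibitor […] was present throughout; the assay buffer was DPBS with 0.05% BSA and 0.005% Tween 20.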
# KCNH2 3.1 inh: qHTS for Inhibitors of KCHN2 3.1: Mutant qHTS | Potassium voltage-gated channel subfamily H member 2, brain isoform KCNH2 3.1 (human) | U2OS KCNH2 3.1, thallium flux FluxOr; stronger effect = lower value | activity change, % (tested at about 1.8 µM) | hit rate 0.95% among 340,000;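 active means maximum activity change below -70%; inconclusive means maximum activity change from -70% to -50%; inactive means maximum activity change above -50%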;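 further: thallium influx rate constant from kinetic fluorescence after stimulation buffer; on the % scale 0 is the no-effect control and ±100 the full control effect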
#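 Thallium flux read-out: FluxOr dye with Red40 quencher in HBSS/HEPES, 45 min at RT. Rate constants from kinetic reads were normalized to positive and negative DMSO controls. Cells: U2OS virally expressing the 3.1 isoform.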
# pAkt inh: HTS Assay for Inhibitors of Akt Phophorylation: Primary Screen; Neuro2A IGF-stimulated pAkt S473 HTRF, 20 min; stronger effect = lower value; activity change, % for hits at 50 µM; hit rate 0.32% among 360,000; AID 651550, 2012; in the data active means activity change below about -80%; inconclusive means mostly about -51% to -80%; further: on the % scale 0 is the no-effect control and ±100 the full control effect
#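 Single-point screen (50 µM final compound) in Neuro2A cells stimulated 20 min with 6 nM IGF at 37 deg C. After lysis, Ser473-phosphorylated Akt read by HTRF (ex 330 nm, em 615/665 nm) as the 665/615 ratio.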
# gsp agonist: qHTS for Agonist of gsp, the Etiologic Mutation Responsible for Fibrous Dysplasia/McCune-Albright Syndrome: qHTS | gsp mutant cells, cAMP HTRF, 30 min | Potency, µM (highest dose often 76.9 µM), inactives show at the highest dose activation (cAMP increase), most hits filed as activators | hit rate 0.13% among 340,000; active means well fitted activation curve with a large enough effect; inconclusive means small, poorly fitted or top-dose-only effect, or another doubt; inactive means no such curve, though single readings can be large or run the other way; cell line not stated here;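 further: phosphodiesterase inhibitor Ro 20-1724 added with compounds to block cAMP breakdown; potency means the concentration at half of the fitted maximal effect; nearly all actives have a fitted effect of over 60% in size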
#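 Cells in DMEM/10% FBS with G418 were pretreated with compounds in DMSO plus […] (300 uM stock) for 30 min at 37C. cAMP was measured by HTRF (cAMP-d2 plus anti-cAMP antibody-K) after 30 min at room temperature.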
# * hit, by the source's call; i = inactive; u = inconclusive; x = no result shown; [ ] = remark or other dose. Rows were chosen to be rich in hits. Some 1.6% of all compounds tested hit in one or more screens of this group.
SMILES,hERG WT inh,Glioma ERSR ind,gsp antagonist,KCNH2 3.1 inh,pAkt inh,gsp agonist
OCCN1CCN(Cc2ccc3c(c2)CN(Cc2ccc4ccccc4c2)CCO3)CC1,x,-6%,x,x,x,x
Cc1ccc(OC(=O)N(C)C[C@@H]2OCc3cn(nn3)CCCC(=O)N([C@@H](C)CO)C[C@H]2C)cc1,18,2%,x,-70*,i,-8%
CCC12CN3CC(CC)(CN(C1)C3c1ccc(OC(C)C)cc1)C2=O (stereo not given),-1,-4%,-6%,-2,-112%*,-11%
O=C(Nn1cnnc1)c1cc2cc(Br)ccc2oc1=O,4,-4%,3%,7,-93%*,u
Cc1ccc(CNC(=O)c2cc3c(=O)n4ccccc4nc3n(CC3CCCO3)c2=N)cc1 (stereo not given),-24,9%,12%,-71*,i,u
Cc1ccc(NC(=O)COc2ccc(/C=C3/SC(=Nc4ccccc4)N(Cc4cccnc4)C3=O)cc2)cc1,-2,-3%,4%,22,-106%*,u
COc1ccccc1CCNc1ncnc2sc(C(=O)N3CCCCC3)c(C)c12,x,-2%,x,x,x,x
C=C1CCN(C(CC(C)C)C(=O)O)S(=O)(=O)c2ccccc21 (stereo not given),x,-4%,x,x,x,x
N#CCC(=O)Nc1ccc(C(=O)OCC(=O)Nc2ccccc2Sc2ccccc2)cc1,-6,-2%,-4%,-4,i,-28%
Cc1c(C(=O)NC(C)c2ccncc2)oc2ccccc12 (stereo not given),-7,-4%,9%,-109*,i,8%
O=C(NCC(c1ccco1)N1CCCCC1)c1ccc([N+](=O)[O-])s1 (stereo not given),40,-6%,5%,-9,i,-9%[15.4 µM]
c1ccc2c(c1)[nH]c1c(NCC3CCCO3)ncnc12 (stereo not given),-10,-4%,35µM*,1,i,-1%
COc1ccc(-n2nc3c(c2NC(=O)c2c(F)cccc2Cl)CS(=O)C3)cc1 (stereo not given),-4,-2%,1%,-78*,i,13%
Cc1cccc(OCc2nnc(N)s2)c1C,-12,-2%,-6%,5,-120%*,16%
CSc1nccc(-c2cc(Cl)c3c(c2)CC(CNC(=O)c2ccc(C)nc2)O3)n1 (stereo not given),x,2%,x,x,x,x
COCCN1C(=O)c2ccc(C(=O)Nc3nccs3)cc2C1=O,-20,0%,-7%,5,i,2%
COc1ccc(C)cc1N(C(=O)COc1ccccc1)c1nc2ccccc2s1,u,0%,-7%,-74*,i,-38%
COc1cc(=O)n2c(c1C(=O)NCc1ccc3c(c1)OCO3)CCN(C(=O)c1ccccc1F)CC2,x,-3%,x,x,x,x
COc1ccc(CN2CCOc3ccc(CN4CCCCC4CO)cc3C2)c(OC)c1 (stereo not given),x,-2%,x,x,x,x
CN(Cc1ccco1)Cc1cc(-c2ccnc3cc(Cl)ccc23)ccc1O,x,-2%,x,x,x,x
COCCCN1C(=O)C(O)=C(C(=O)c2ccc(C)o2)C1c1cccc(Br)c1 (stereo not given),-5,-2%,11%,5,i,13µM*
CN(C(=O)Nc1ccc(Cl)cc1)c1c2c(nn1C)CCCC2,3,-4%,0%,3,-87%*,2%
O=C(Nc1ccccc1)c1ccc(NCCN2C(=O)CCC2=O)c([N+](=O)[O-])c1,0,-1%,x,24,i,-8%[15.4 µM]
CCn1c(-c2cccc(OC)c2)nc2cc(NC(C)=O)cc(C(=O)N3CCCC(C(C)=O)C3)c21 (stereo not given),x,-3%,x,x,x,x
C=CCc1ccc(OCC(O)CN2CCC(Cc3ccccc3)CC2)c(OC)c1 (stereo not given),-31,-3%,7%,-86*,i,7%
SMILES,hERG WT inh,Glioma ERSR ind,gsp antagonist,KCNH2 3.1 inh,pAkt inh,gsp agonist
O=C(c1ccc(C(F)(F)F)cc1)C1CCCN(C(=O)c2cnccn2)C1 (stereo not given),3,3%,2%,8,i,-14%[15.4 µM]
CC(=O)c1c(C)[nH]c(C(=O)COc2cc(C)ccc2C(C)C)c1C,5,-8%,11µM*,-10,i,-32%
CN1CCc2c1nc1ccccc1c2NC(=O)CN1CCCC1,11,0%,-2%,8,i,-29%
Clc1ccc(-n2cccc2CN2CCOc3ccc(CN4CCOCC4)cc3C2)nc1,x,-1%,x,x,x,x
Cc1ccc(NC(=O)c2cc(S(=O)(=O)N(C)C)ccc2N2CCCC2)cc1S(=O)(=O)N(C)C,10,32µM*,4%,-3,i,u
O=C(NCc1ccco1)c1cccc(NS(=O)(=O)c2cccc(F)c2)c1,-1,0%,10%,10,i,-2%[15.4 µM]
N=c1ncn(C2OC(CO)C(O)C2O)c2nc(Br)[nH]c12 (stereo not given),-228*,-2%,x,-168*,i,29%
O=C(CSc1nnc(Cc2cccs2)n1-c1ccccc1)Nc1ccc2c(c1)OCCO2,2,-4%,-11%,2,x,u
Cc1ccc(NC(=O)C2CCN(C(=O)c3ccco3)CC2)cc1,-20,2%,7%,-85*,i,-7%[15.4 µM]
O=S1(=O)CCO[C@H]2CCCC[C@@H]2N1Cc1ccc(Cl)cc1,x,1%,x,x,x,x
COC(=O)C1=C(C)N=C2SC(C#N)=C(N)N2C1c1cccc(OC)c1 (stereo not given),-9,-3%,-6%,-1,-115%*,-36%
CCn1c(SCc2ccc(F)cc2)nnc1C1CCN(S(=O)(=O)c2ccc(OC)cc2)CC1,2,-7%,-28%,-32,i,4%
Cc1oc(-c2ccccc2NC(=O)c2ccccc2)nc1CNC(=O)C1CC(=O)OC12CCCCC2 (stereo not given),x,-3%,x,x,x,x
CCOC(=O)[C@H](CCc1ccccc1)N[C@H]1CCCN2CCC[C@@H](C(=O)O)N2C1=O,x,-5%,x,x,x,x
Cc1noc2ncnc(N3CCN(c4cccc(Cl)c4)CC3)c12,-4,-2%,35µM*,-11,i,10%
COCCCNc1ncnc2sc(C(=O)N3CCCCC3)c(C)c12,x,-5%,x,x,x,x
COc1ccc(Cl)cc1S(=O)(=O)n1ccnc1C(C)C,2,-5%,0%,-83*,i,-12%
